# High-throughput results deposited in PubChem by National Center for Advancing Translational Sciences (NCATS).
# RXFP1 agonist: qHTS Assay for Agonists of the Relaxin Receptor RXFP1; Relaxin receptor 1 (Homo sapiens), Q9HBX9; HEK293T-RXFP1 cAMP TR-FRET, 30 min; response scale: percent of porcine relaxin response, buffer zero; Potency, µM (series often up to 57.5 µM), for the others: top-dose activation, hits mostly activators; hit rate 0.3% among 370,000; further: potency means the concentration at half of the fitted maximal effect; on the % scale 0 is the no-effect control and ±100 the full control effect; nearly all actives have a fitted effect of over 60% in size
# Target sequence (Q9HBX9 whole entry, looked up): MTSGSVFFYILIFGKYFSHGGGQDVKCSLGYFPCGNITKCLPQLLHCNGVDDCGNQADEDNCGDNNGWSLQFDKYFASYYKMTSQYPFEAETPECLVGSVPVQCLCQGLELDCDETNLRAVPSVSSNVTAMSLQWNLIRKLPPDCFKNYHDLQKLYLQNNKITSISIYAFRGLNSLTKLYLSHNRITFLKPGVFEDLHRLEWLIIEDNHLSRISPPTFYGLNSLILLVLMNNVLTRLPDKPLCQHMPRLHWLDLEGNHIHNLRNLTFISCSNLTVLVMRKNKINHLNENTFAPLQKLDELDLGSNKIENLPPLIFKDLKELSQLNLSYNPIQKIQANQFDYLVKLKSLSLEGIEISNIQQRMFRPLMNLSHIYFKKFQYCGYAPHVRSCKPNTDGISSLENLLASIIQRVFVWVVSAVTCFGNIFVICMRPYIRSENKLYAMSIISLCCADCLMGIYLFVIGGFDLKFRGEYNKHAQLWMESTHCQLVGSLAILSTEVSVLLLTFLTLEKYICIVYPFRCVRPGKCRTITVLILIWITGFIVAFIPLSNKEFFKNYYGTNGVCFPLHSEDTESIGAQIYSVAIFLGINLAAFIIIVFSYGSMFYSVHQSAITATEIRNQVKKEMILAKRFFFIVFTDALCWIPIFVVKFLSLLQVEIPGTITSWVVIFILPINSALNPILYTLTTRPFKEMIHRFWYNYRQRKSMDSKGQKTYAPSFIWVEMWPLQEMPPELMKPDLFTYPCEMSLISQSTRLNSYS
#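 HEK293 cells stably expressing RXFP1, treated 30 min at 37C with compounds plus PDE4 inhibitor Ro 20174; cAMP measured by HTRF TR-FRET. Normalized to buffer and 29 nM porcine relaxin; EC50 by Hill fit.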
# Mm-Cpn inhibitor: Inhibitors of TCP-1 ring complex (TRiC) of Methanococcus maripaludis (MmCpn): qHTS. Chaperonin Mm-Cpn (Methanococcus maripaludis). purified Mm-Cpn ATPase, ADP Transcreener TR-FRET. Potency, µM (series often up to 76.9 µM), for inactives: at the top dose activity, negative = inhibition, usual class: inhibitors. hit rate 0.031% among 330,000; further: potency means the concentration at half of the fitted maximal effect; on the % scale 0 is the no-effect control and ±100 the full control effect; nearly all actives have a fitted effect of over 80% in size
#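 Reaction buffer contained 30 mM Tris pH 7.4, 100 mM KCl, 5 mM MgCl2 and 1 mM DTT. Mm-CPN (25 nM final) hydrolysed 10 uM ATP over 30 min at 37°C; ADP was read by HTRF.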
# gsp agonist: qHTS for Agonist of gsp, the Etiologic Mutation Responsible for Fibrous Dysplasia/McCune-Albright Syndrome: qHTS. gsp mutant cells, cAMP HTRF, 30 min. hit rate 0.13% among 340,000. AID 624287, 2012. Potency, µM (series often up to 76.9 µM), for the others: at the top dose activation (cAMP increase), hits mostly activators; active means well fitted activation curve with a large enough effect; inconclusive means small, poorly fitted or top-dose-only effect, or another doubt; inactive means no such curve, though single readings can be large or run the other way; cell line not stated here;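 further: phosphodiesterase inhibitor Ro 20-1724 added with compounds to block cAMP breakdown; potency means the concentration at half of the fitted maximal effect; nearly all actives have a fitted effect of over 60% in size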
#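 Cells in DMEM/10% FBS with G418 were pretreated with compounds in DMSO plus […] (300 uM stock) for 30 min at 37C. cAMP was measured by HTRF (cAMP-d2 plus anti-cAMP antibody-K) after 30 min at room temperature.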
# RXFP1 antagonist: qHTS Assay for Antagonists of the Relaxin Receptor RXFP1. HEK293-RXFP1, relaxin-stimulated cAMP HTRF, 30 min; hits give low values. Relaxin receptor 1 (Homo sapiens), Q9HBX9. activity change, negative = inhibition, % at 57.5 µM. hit rate 0.59% among 350,000;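 active means activity change of -60% or lower, but not beyond a set lower limit; inconclusive means change between -60% and -40%, or beyond the set limit; inactive means change above -40%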; further: on the % scale 0 is the no-effect control and ±100 the full control effect
# gsp antagonist: qHTS for Antagonists of gsp, the Etiologic Mutation Responsible for Fibrous Dysplasia/McCune-Albright Syndrome: qHTS; gsp-mutant cells, cAMP HTRF, 30 min; AID 624288, 2012; Potency, µM (titrated, usually from 76.9 µM), for the others: at the top dose activity change, negative = inhibition, hits mostly inhibitors; hit rate 0.4% among 340,000; calls by dose curve; cell line not stated here;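 further: intracellular cAMP measured with PDE inhibitor Ro 20-1724 present during compound exposure; potency means the concentration at half of the fitted maximal effect; on the % scale 0 is the no-effect control and ±100 the full control effect; nearly all actives have a fitted effect of over 65% in size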
#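 HTRF cAMP measurement after 30 min RT detection following 30 min, 37C compound treatment alongside […] (added as 300 uM solution) in G418-selected cells seeded at 2000/well and grown 16–24 h.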
# CCT chaperon mod: High-Throughput Screening for Modulators of Cytosolic Chaperonin Activity | purified chaperonin ATPase assay, HTRF ADP detection, 30 min | activity change, % (concentration not given with the values), hits read low | hit rate 0.3% among 360,000 | AID 651819, 2012; in the data active means activity change below about -30%; further: on the % scale 0 is the no-effect control and ±100 the full control effect
#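 ATPase activity: ADP formed was measured by HTRF Transcreener (665/615 nm ratio) after 30 min at 37 deg C with 10 uM ATP. Compounds screened at one 76 uM concentration against 40 or 20 nM TRiC in Tris pH 7.4/KCl/MgCl2/DTT buffer.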
# An asterisk follows results filed as active; ? = inconclusive; . = no result given; [ ] = another dose, or the depositor's remark. Shown are actives, neighbours in structure and some others; about 1.2% of the full set was active somewhere. Unless noted, the call rests on the fitted dose curve; in most records, active means well fitted curve in the direction sought with a large enough effect; inconclusive means small, poorly fitted or top-dose-only effect, or another doubt; inactive means no such curve, though single readings can be large; an effect the other way counts as inactive or inconclusive.
SMILES,RXFP1 agonist,Mm-Cpn inhibitor,gsp agonist,RXFP1 antagonist,gsp antagonist,CCT chaperon mod
CCC(=O)c1ccc(N2CCN(C(=O)c3ccccc3F)CC2)c(F)c1,-2%,-1%,17%[15.4 µM],-24,-25%,1
CN(C)CCN(Cc1ccsc1)c1ccccn1,.,.,.,3,.,.
COc1cc2c(cc1OC)C(COc1ccc3c(C)cc(=O)oc3c1)N(C(=O)Cc1ccc(F)cc1)CC2 (stereo not given),0%,.,.,-9,.,.
CC1CCN(S(=O)(=O)c2ccc(C(C)C)cc2)CC1,1%,2%,10%,-37,-14%,-3
Cc1ccc(S(=O)(=O)n2cc(-c3ccccc3)c3ccccc32)cc1,2%,1%,-12%,.,13%,-31*
O=C(Nc1cccc(C(=O)N2CCCCC2)c1)C1CC1,.,.,.,.,6%,-48*
O=c1c2sccc2nc(SCc2cc(=O)n3cc(Br)ccc3n2)n1Cc1ccccn1,25µM*,-3%,25%[15.4 µM],12,6%,-1
CC1CCN(S(=O)(=O)c2ccc3c(c2)c(=O)c(C(=O)NC(C)c2ccccc2)cn3C)CC1 (stereo not given),4%,.,.,-18,.,.
Cc1cc(C)cc(OCC(=O)OCC(=O)NCc2cccs2)c1,-2%,-4%,?,-9,6%,-1
CCOC(=O)CSC1=NC(=O)/C(=C\c2ccc(Cl)cc2)S1,-1%,0%,17%,-16,32µM*,0
CCc1sc(C(C2C(=O)CC(C)(C)CC2=O)C2C(=O)CC(C)(C)CC2=O)cc1[N+](=O)[O-],-4%,1%,4%[15.4 µM],-98*,?,0
CC1OC(CC(=O)O)CC2=C1C(=O)c1c(O)cccc1C2=O (stereo not given),.,.,38%,-63*,?,0
CCOc1cc(Cl)c(S(=O)(=O)n2cc(C)nc2CC)cc1Cl,1%,.,.,-15,.,.
COc1ccc(NC(=O)N(CCCN(C)C)Cc2cc3cc(OC)ccc3[nH]c2=O)cc1,-1%,2%,-33%,-5,3%,-4
COc1cccc(C(=O)Nc2nc3ccccc3s2)c1,-1%,-1%,-22%,1,-4%,1
O=c1cc(-c2c(O)c3ccccc3n(Cc3ccccc3)c2=O)[nH][nH]1,1%,-2%,0%[15.4 µM],-84*,-16%,0
COc1cc(OC)cc(C(=O)NCCOC23CC4CC(CC(C4)C2)C3)c1,1%,-4%,2.5µM*,-6,-16%,-3
CC1(C)Cc2ccccc2-c2nnc(SCC(=O)N3CCN(c4ccccc4)CC3)n21,5%,-2%,19%,0,35µM*,-3
CC(=O)c1c(C)oc2ccc(NS(=O)(=O)c3ccc(F)cc3C)cc12,-3%,-3%,12%[15.4 µM],-8,25µM*,1
CC(=O)N1CCC(=NNC(=O)c2cc3ccccc3cc2O)CC1,0%,1%,8%,-93*,?,-3
CC(C)CCn1c(-c2nonc2N)nc2ccccc21,1%,1%,-22%,-4,28µM*,0
S=C(Nc1ccc(Cl)cc1Cl)N1CCCCC1,-1%,2%,19%,-7,9%,-66*
CCOC(=O)N1CCN(C(=O)c2ccc3c(=O)n(-c4ccc(OC)cc4)c(=S)[nH]c3c2)CC1,-1%,1%,5%,3,-13%,-3
CCOC(=O)Cc1cc(C(=O)Nc2ccc(Br)cc2)sc1-c1ccc(C)cc1,13%,.,.,-27,.,.
O=C(O)[C@H](O)[C@@H](O)[C@H](O[C@@H]1O[C@H](CO)[C@H](O)[C@H](O)[C@H]1O)[C@H](O)CO,.,.,.,-6,.,.
Cc1ccc(C)c(CSc2nc3ncccc3[nH]2)c1,-1%,.,.,10,.,.
CCOC(=O)CNC(=O)CSc1nc(-c2ccc(C)cc2)ns1,1%,2%,-29%[15.4 µM],-12,11µM*,0
